Test results published in article PMC4336329 (PLoS ONE, 2015).
Among all 310,000 compounds or so, about 14,000 (4.5%) showed an effect of 50% or more. The effect is printed as a negative number. This excerpt belongs to a sample that is enriched for strong results.

Each compound was assayed against human ether-à-go-go-related gene (hERG) potassium channel (human, UniProt Q12809) (assay: primary screen, population patch clamp on CHO cells stably expressing hERG; higher = less effect of the substance).
Sequence of human ether-à-go-go-related gene (hERG) potassium channel (Q12809 whole entry, looked up): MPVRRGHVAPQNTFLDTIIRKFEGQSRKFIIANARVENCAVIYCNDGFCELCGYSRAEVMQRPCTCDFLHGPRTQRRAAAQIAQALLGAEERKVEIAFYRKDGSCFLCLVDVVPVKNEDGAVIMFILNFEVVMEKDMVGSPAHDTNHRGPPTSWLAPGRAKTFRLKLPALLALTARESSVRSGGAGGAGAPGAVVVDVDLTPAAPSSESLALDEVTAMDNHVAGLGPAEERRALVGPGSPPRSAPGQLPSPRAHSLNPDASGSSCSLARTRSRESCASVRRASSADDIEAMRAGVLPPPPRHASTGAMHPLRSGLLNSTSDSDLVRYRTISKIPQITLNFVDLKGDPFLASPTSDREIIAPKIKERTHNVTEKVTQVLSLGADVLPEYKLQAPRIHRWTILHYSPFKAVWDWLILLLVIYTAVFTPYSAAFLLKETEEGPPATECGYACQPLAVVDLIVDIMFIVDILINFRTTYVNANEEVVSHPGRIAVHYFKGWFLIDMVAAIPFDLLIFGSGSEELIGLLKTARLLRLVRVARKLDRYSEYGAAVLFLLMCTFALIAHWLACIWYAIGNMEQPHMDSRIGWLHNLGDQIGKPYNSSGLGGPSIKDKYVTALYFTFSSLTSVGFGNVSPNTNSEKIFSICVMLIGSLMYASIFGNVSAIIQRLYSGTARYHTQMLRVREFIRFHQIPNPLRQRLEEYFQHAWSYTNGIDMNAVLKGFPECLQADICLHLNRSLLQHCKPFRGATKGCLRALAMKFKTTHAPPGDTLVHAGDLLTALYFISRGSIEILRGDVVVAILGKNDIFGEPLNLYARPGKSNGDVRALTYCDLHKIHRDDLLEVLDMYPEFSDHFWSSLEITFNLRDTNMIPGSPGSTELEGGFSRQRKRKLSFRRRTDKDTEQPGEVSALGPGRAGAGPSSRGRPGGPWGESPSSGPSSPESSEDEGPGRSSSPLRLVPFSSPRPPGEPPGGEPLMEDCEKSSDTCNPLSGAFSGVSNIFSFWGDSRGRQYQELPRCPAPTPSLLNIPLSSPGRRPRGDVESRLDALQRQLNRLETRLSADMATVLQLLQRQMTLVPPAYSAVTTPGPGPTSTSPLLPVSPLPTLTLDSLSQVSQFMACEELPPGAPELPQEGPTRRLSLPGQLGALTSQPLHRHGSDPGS
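Note: peak tail current of the secondary pulse compared with the same well before compound.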

| SMILES | hERG current change (%, negative = inhibition) at 10uM |
| --- | --- |
| Cn1c(N)c(N=Nc2ccc(S(N)(=O)=O)cc2)c(=O)n(C)c1=O | 27.6% |
| O=C(CN1CCN(c2ccccc2)CC1)c1c[nH]c2ccccc12 | -0.617% |
| Cc1ccc(C)c(NC(=S)N/N=C2\CCc3ccccc32)c1 | 9.03% |
| CCc1ccc(CN2CCC(n3nccc3NC(=O)c3ccccc3)CC2)o1 | -36% |
| COc1cccc(CN2CCc3ccc(NC(=O)CCc4ccc(C)cc4)cc3C2)c1O | -52.2% |
| COc1ccc(-c2noc(N3CCC(C(=O)Nc4ccccc4Cl)CC3)n2)cc1 | 10.8% |
| c1ccc2c(N3CCCCC3)nc(N3CCCCC3)nc2c1 | -39.1% |
| CC(=O)N1c2ccc(S(=O)(=O)N3CCC(C(=O)Nc4cccc(Cl)c4)CC3)cc2CC1C (centres unmarked) | 15.1% |
| Cc1ccccc1NCc1ccccc1O.Cl | -0.966% |
| N#CCSc1nnc(COc2ccc3ccccc3c2)o1 | -5.89% |
| CCOc1cc(C(=O)N2CCCN(C)CC2)cc(OCC)c1OCC | 14.8% |
| Cc1cccc(N(CC(O)CN2CCCC2)S(=O)(=O)c2ccccc2)c1 (centres unmarked) | -57% |
| COc1ccc(N2CCN(CC(=O)NCc3ccc(Cl)cc3)CC2)cc1 | -55.7% |
| Cc1[nH]c2ccccc2c1/C=N/NC(=O)CNC(=O)Cc1ccccc1 | 15.5% |
| COc1ccc(C(=O)C2CCCN(C(=O)c3cc(C)on3)C2)cc1F (centres unmarked) | -6.98% |
| CCOC(=O)N1CCN(Cc2nc(N)nc(Nc3ccccc3C)n2)CC1 | -14.9% |

| SMILES | hERG current change (%, negative = inhibition) at 10uM |
| --- | --- |
| COc1ccccc1NC(=O)CN(Cc1ccco1)C(=O)c1ccc(-n2nc(C)cc2C)cc1 | -51.2% |
| Cc1ccc(C(=O)N/C(=C\c2ccc(-c3ccccc3[N+](=O)[O-])o2)C(=O)NCCCN2CCOCC2)cc1 | -61.9% |
| COc1ccc2[nH]c(O)c(NC(C)=O)c2c1 | 1.61% |
| CC(CCc1ccccc1)NCC(O)c1ccc(O)c(C(N)=O)c1.Cl (centres unmarked) | -30.6% |
| COc1ccc(C(CNC(=O)c2ccc(NS(=O)(=O)c3ccc(F)c(C)c3)cc2)N(C)C)cc1 (centres unmarked) | -25.8% |
| O=C(c1ccco1)N1CCN(C(=O)c2ccc(-c3cccc(C(F)(F)F)c3)o2)CC1 | -79.9% |
| Cc1nn(-c2ccccc2)c(Cl)c1C(=O)NCCCCNC(=O)c1c(C)nn(-c2ccccc2)c1Cl | -2.76% |
| CCCN1C(=O)/C(=C/c2nc3ccccc3c(=O)[nH]2)c2ccccc21 | 1.75% |
| Cc1ccc(NC(=S)N(CCN2CCCCC2)Cc2ccco2)cc1Cl | -51.1% |
| COc1ccccc1/C=C/C=N/n1c(-c2ccc(F)cc2)n[nH]c1=S | 6.25% |
| CC1CCCC(NC(=O)COC(=O)CN2C(=O)C3CCCCC3C2=O)C1C (centres unmarked) | 10.3% |
| C/C(=N\NC(=O)CCC(=O)O)c1c(-c2ccccc2)c2cc(Br)ccc2[nH]c1=O | 6.72% |
| O=C(CN1CCOCC1)NCC(=O)Nc1ccc(Br)cc1C(=O)c1ccccc1 | -37.1% |
| Cc1ccc(C(=O)N2N=C(c3ccc(NS(C)(=O)=O)cc3)CC2c2cccs2)cc1 (centres unmarked) | -23.1% |
| Cc1ccc2c(C)c(C(=O)Nc3c(C)n(C)n(-c4ccccc4)c3=O)oc2c1 | -2.96% |
| CC1CCN(Cc2cc(=O)oc3cc(O)c(Cl)cc23)CC1 | 9.11% |
